Molecules are shown by their SMILES. “And” between values parts separate entries of the source, which are not always exact repeats. Equal entries are not always repeated. Out of some 70,000 compounds screened, about 400 (0.57%) were called active. Only a selection was taken, and actives are over-represented in it overall. Values without a mark were called inactive. Cut-off read from the data, not from the text of the source: active = FP signal below about 40; inactive = the rest.

This assay concerns RMI core complex (RMI1/RMI2) binding to FANCM MM2 peptide, human. Description: disruptors of RMI1/RMI2 association with MM2 peptide – biochemical, fluorescence polarization, human, primary screen (AID 1159607). The following applies: RMI core complex with F-MM2 peptide, at 33 µM, hits give low values. On the technique in general: In fluorescence polarisation assays a small probe gives low polarisation when free and higher when bound to something large.
With `CS(=O)(=O)NCC(c1ccco1)N1CCOCC1` (stereo unspecified), the FP signal (polarization) is 57.

Turning to `O=C(CCn1cncn1)N1CCN(C(=O)N2CCOCC2)CC1`, the FP signal (polarization) is 63.

For the compound `O=C(Cn1c2c(c(=O)n(C3CCCCC3)c1=O)CCC2)Nc1ccc2c(c1)OCCO2`, the FP signal (polarization) is 58.

Regarding `CCCC(=O)Oc1c(Cl)cc(N(C(=O)CCC)S(=O)(=O)c2ccc(C)cc2)cc1Cl`, the FP signal (polarization) is 50.

As to `CC(C)c1c(O)ccc2c1CCC1[C@@](C)(CO)CCC[C@]21C` (stereo partly specified), the FP signal (polarization) is 58.

With `O=C(c1cccc(C(F)(F)F)c1)N1CCC(c2nnc(C3CC3)s2)CC1`, the FP signal (polarization) is 61.

`O=C(C1=C(O)C(=O)N(CCCN2CCOCC2)C1c1ccco1)c1cccs1` (stereo unspecified): the FP signal (polarization) was 57.

`COc1ccc(N)cc1N1CCCCC1=O`: the FP signal (polarization) was 62.

For `CCCC(=O)Nc1cc(-c2cn3nc(OC)ccc3n2)ccc1OC`, the FP signal (polarization) was 70.

`O=C(CSc1nnc(NC(=O)c2ccc(Br)o2)s1)Nc1cc(C(F)(F)F)ccc1Cl`: the FP signal (polarization) is 64.

For the compound `CC(=O)c1ccc(NC(=O)CSc2nc(C(F)(F)F)cc(=O)[nH]2)cc1`, the FP signal (polarization) was 54.

For `CCc1ccccc1NC(=O)C(=O)NCCCN1CCOC(c2ccccc2)C1` (stereo unspecified), the FP signal (polarization) is 72.

In the case of `COc1cccc(-n2c(=S)sc3c(=O)[nH]c(SCC(=O)Nc4ccc(C)c(F)c4)nc32)c1`, the FP signal (polarization) was 48.

Take `COc1ccccc1/C=C/C(=O)NC(=S)N1CCCC1`: the FP signal (polarization) was 59.

In the case of `Cc1c(NC(=S)Nc2ccc3c(c2)OCO3)c(=O)n(-c2ccccc2)n1C`, the FP signal (polarization) is 59.

With `Cc1nnc(SCc2ccccc2[N+](=O)[O-])s1`, the FP signal (polarization) is 61.

As for `O=C(NCCC1=CCCCC1)C(=O)NCC(c1ccco1)N1CCOCC1` (stereo unspecified), the FP signal (polarization) is 57.

In the case of `CCN1C(=O)Cc2cc(NC(=O)c3ccc(F)c(F)c3)ccc21`, the FP signal (polarization) was 68.

Regarding `Cc1c(/C=N\Nc2ccc([N+](=O)[O-])cc2)sc2ccccc12`, the FP signal (polarization) is 64.

`Cc1nc(-c2ccc(S(=O)(=O)N3CCN(C(=O)c4ccco4)CC3)s2)cs1`: the FP signal (polarization) is 60.

For `O=C(Cc1csc(Nc2ccccc2)n1)NCc1ccccc1Cl`, the FP signal (polarization) is 63.

For `COc1ccc(-c2csc3c(=O)n(Cc4cc(=O)n5ccccc5n4)cnc23)cc1OC`, the FP signal (polarization) was -23 (active).

As to `Cc1cc(C(=O)Nc2sccc2-c2nc3ccccc3s2)on1`, the FP signal (polarization) was 107.

On to `C=CCn1c(SCC(=O)c2ccc3c(c2)OCO3)nc2scc(-c3ccco3)c2c1=O`, for which the FP signal (polarization) was 120.

In the case of `COc1ccc(Cl)c2sc(NNC(=O)c3ccc(S(=O)(=O)N4CCc5ccccc5C4)cc3)nc12`, the FP signal (polarization) is 11 (active).

For the compound `COc1ccc(-c2nnc(NC(=O)c3cc(Cl)sc3Cl)o2)c(OC)c1`, the FP signal (polarization) was 62.

Take `CCCc1cc(=O)[nH]c2nnc(SCC(=O)Nc3nc4ccc(C)cc4s3)n12`: the FP signal (polarization) is 47.

For the compound `COc1ccccc1CCNC(=O)C(=O)NC1CCCCCC1`, the FP signal (polarization) is 51.

As to `COc1ccc(-c2csc3c(=O)n(Cc4ccccc4Cl)cnc23)cc1`, the FP signal (polarization) is 63.

Turning to `COc1ccccc1CCNC(=O)CSc1nnc2ccc(-c3cccnc3)nn12`, the FP signal (polarization) was 55.

As to `Oc1ccc(Br)cc1C=Nc1ccccn1`, the FP signal (polarization) was 41.

As to `CC(=O)c1cccc(NC(=O)CSc2cc(C)c3ccccc3n2)c1`, the FP signal (polarization) is 77.

As for `COc1ccc(OC)c(-c2cc3ccc(O)c(CN4CCN(C)CC4)c3oc2=O)c1`, the FP signal (polarization) was 37 (active).

In the case of `CCN1CCOc2ccc(NC(=O)c3cc4ccccc4oc3=O)cc2C1=O`, the FP signal (polarization) was 62.

For the compound `COc1cn(CC(=O)Nc2ccc(C)cc2C)c(CSc2nnnn2C)cc1=O`, the FP signal (polarization) is 52.

As for `CC1CCCCC1NC(=O)C(=O)c1cn(CC(=O)N2CCCCC2)c2ccccc12` (stereo unspecified), the FP signal (polarization) is 56.

Turning to `NC(=O)c1c(NC(=O)CCSc2ccc(Cl)cc2)sc2c1CCCCC2`, the FP signal (polarization) was 102.

`COc1ccc(-c2noc(Cn3cnc4c(nnn4Cc4cccc(F)c4)c3=O)n2)cc1`: the FP signal (polarization) is 76.

`C=CCn1c(SCC(=O)Nc2nsc(-c3ccccc3)n2)nc2scc(-c3ccco3)c2c1=O`: the FP signal (polarization) was 98.

Take `CC(=O)SCC(=O)Nc1sccc1C#N`: the FP signal (polarization) is 66.

With `CCOc1ccccc1C(=O)NCC(=O)N1CCOC(c2ccccc2)C1` (stereo unspecified), the FP signal (polarization) is 73.

Take `Cc1cccn2c(=O)c(/C=C3\SC(=S)N(C)C3=O)c(NCc3ccc4c(c3)OCO4)nc12`: the FP signal (polarization) is 42.

In the case of `CCOC(=O)c1c(NC(=O)c2ccc(C(=O)OC)cc2)sc2c1CCC2`, the FP signal (polarization) is 75.

Take `CCCOc1ccc(Cn2c3ccccc3c3nc4ccccc4nc32)cc1`: the FP signal (polarization) was 60.

As to `CSc1cccc(NC(=O)C(=O)NCCN2CCN(c3ccccc3F)CC2)c1`, the FP signal (polarization) was 87.

As for `CCOC(=O)c1oc2ccccc2c1NC(=O)c1cccc(N2C(=O)CCC2=O)c1`, the FP signal (polarization) was 74.

In the case of `O=C1CCc2cc(S(=O)(=O)NCc3ccco3)cc3c2N1CCC3`, the FP signal (polarization) was 54.

With `COC(=O)Nc1ccc2c(c1)C(=O)N(C)c1ccccc1O2`, the FP signal (polarization) was 57.

On to `COc1ccc(-c2nc(NC(=O)c3cccc(NS(=O)(=O)c4ccccc4)c3)sc2C)cc1`, for which the FP signal (polarization) is 52.

As to `Cc1[nH]c(=O)[nH]c(=O)c1CCC(=O)Nc1ccc(F)c(Cl)c1`, the FP signal (polarization) was 60.

For the compound `COc1ccc(S(=O)(=O)Nc2ccccc2C(=O)O)cc1C`, the FP signal (polarization) is 62.

Take `O=C(Cc1csc(Nc2ccc(F)cc2)n1)NCc1ccccn1`: the FP signal (polarization) was 9 (active).

Consider `CCn1nc(C(=O)Nc2cc(C)nn2-c2nc3ccc(OC)cc3s2)cc1C`, for which the FP signal (polarization) was 71.

Take `Cc1cc(NC(=O)/C=C/c2ccccc2)n(C(C)C)n1`: the FP signal (polarization) is 67.

With `COCCN1CCCc2ccc(NS(=O)(=O)c3ccc(C)c(Cl)c3)cc21`, the FP signal (polarization) was 78.

`COC(=O)c1cccn1-c1ccc(F)cc1`: the FP signal (polarization) is 56.

As for `Clc1ccc(-c2csc(-c3ccncc3)n2)cc1`, the FP signal (polarization) is 51.

Consider `COc1ccc(S(=O)(=O)NNC(=O)CSCc2nc(-c3ccc(Cl)cc3)cs2)cc1`, for which the FP signal (polarization) is 78 and 65.

In the case of `O=C(CSc1nc2ccc(Br)cc2c2nc3ccccc3n12)NCC1CCCO1` (stereo unspecified), the FP signal (polarization) was 57.

On to `COc1ccc(S(=O)(=O)CC(=O)Nc2cc(C)nn2-c2nc3ccccc3s2)cc1`, for which the FP signal (polarization) is 78.

`CCc1ccccc1NC(=O)c1csc(Nc2ccc(S(C)(=O)=O)cc2)n1`: the FP signal (polarization) was 77.

Take `O=C(Nc1ccc([N+](=O)[O-])cc1)Nc1nc(-c2nc3ccccc3s2)cs1`: the FP signal (polarization) is 65.

In the case of `O=C(/C=C/c1cccs1)Nc1nnc(-c2cc3ccccc3o2)o1`, the FP signal (polarization) is 56.

For `O=C(COc1ccc(Cl)cc1Cl)Nc1nnc(SCC(=O)Nc2nnc(-c3cccc([N+](=O)[O-])c3)s2)s1`, the FP signal (polarization) is 16 (active).

As for `Cn1nc(-c2cccc(NC(=O)c3ccccc3C(F)(F)F)c2)ccc1=O`, the FP signal (polarization) was 56.

With `CCCOc1ccc(S(=O)(=O)N2CCN(c3ccc(F)cc3)CC2)cc1C`, the FP signal (polarization) was 66.

`CCOC(=O)N1CCc2c(sc(NC(=O)CSc3ccccc3)c2C(N)=O)C1`: the FP signal (polarization) was 67.

For `OCc1cnc(SCc2ccc(Cl)c(Cl)c2)n1Cc1ccc(F)cc1`, the FP signal (polarization) is 67.

For `O=C(Nc1cc2ccccc2cc1NC(=O)c1ccc(N2C(=O)CCC2=O)cc1)c1ccc(N2C(=O)CCC2=O)cc1`, the FP signal (polarization) is 57.

As for `COC(=O)c1cc(OC)c(OC)cc1NC(=O)C1Cc2ccccc2C(=O)O1` (stereo unspecified), the FP signal (polarization) is 56.

As for `c1ccc(-c2nc(SCc3nc4ccccc4[nH]3)oc2-c2ccccc2)cc1`, the FP signal (polarization) was 64.

With `O=C(N/N=C\c1ccncc1)N/N=C\c1ccncc1`, the FP signal (polarization) is 54.

As for `C(=N/NC1=NCCN1Cc1ccccc1)/c1ccc2c(c1)OCO2`, the FP signal (polarization) was 51 and 48.

On to `COc1ccccc1CCNC(=O)Cc1csc(Nc2ccc(F)cc2)n1`, for which the FP signal (polarization) is 65.

Regarding `O=C(CSc1nnc(CNC(=O)c2ccc(F)cc2)o1)Nc1ccc2c(c1)OCO2`, the FP signal (polarization) is 57.

Turning to `COc1ccc(Cl)c2sc(NC(=O)C3CCCN(S(C)(=O)=O)C3)nc12` (stereo unspecified), the FP signal (polarization) was 63.

`CCSc1cccc(C(=O)Nc2ccc3nc(C)sc3c2)c1`: the FP signal (polarization) is 80.

On to `CCCCOc1ccccc1-c1cc2c(SCC(=O)Nc3ccc(NC(C)=O)cc3)nccn2n1`, for which the FP signal (polarization) is 70.

Take `O=S(=O)(c1cccnc1)N1CCN(c2ccc(-c3cccs3)nn2)CC1`: the FP signal (polarization) was 69.

For the compound `Clc1ccc(C=Nc2cccnc2)c(Cl)c1`, the FP signal (polarization) was 63.

For the compound `CC1=NN(CCN2CCCCC2)c2nc3c(c(=O)n(CCN4CCCCC4)c(=O)n3C)n2C1C` (stereo unspecified), the FP signal (polarization) is 65.

As to `CC1(C)Cc2cccc(OCc3ccc(C(=O)NCCN4CCOCC4)cc3)c2O1`, the FP signal (polarization) was 54.

For the compound `O=C(Cn1nc(-c2ccc(F)cc2)c2sc(N3CCCC3)nc2c1=O)Nc1ccc(F)cc1F`, the FP signal (polarization) was 92.

As for `O=S(=O)(NCC(c1ccsc1)N1CCOCC1)c1ccc(F)cc1F` (stereo unspecified), the FP signal (polarization) is 65.

Turning to `O=C(Nc1cc(F)ccc1F)N1CCN(c2ccc(-c3ccc4c(c3)OCO4)nn2)CC1`, the FP signal (polarization) is 123.

`NNC(=O)c1cccnc1N`: the FP signal (polarization) was 51.

`O=C(Cn1cnc(-c2ccc(F)cc2)cc1=O)N1CCN(c2cccc(Cl)c2)CC1`: the FP signal (polarization) was 70.

Regarding `O=C(c1ccc(=O)n(Cc2cccc(F)c2)n1)N1CCN(Cc2ccccc2)CC1`, the FP signal (polarization) is 59.

For `O=C(Cn1cc(-c2nnc(-c3ccccc3)o2)c2ccccc21)N1CCCC1`, the FP signal (polarization) is 130.

Consider `CC(C)(C)c1cc(NC(=O)CSc2nnc3ccccn23)cc(C(C)(C)C)c1`, for which the FP signal (polarization) is 59.

On to `COc1ccc2nc(-c3ccc(F)c(NC(=O)c4ccccc4C(F)(F)F)c3)cn2n1`, for which the FP signal (polarization) was 87.

For the compound `CCn1cc(C(=O)N2CCN(Cc3cc(C)ccc3C)CC2)c2nn(-c3ccccc3)c(=O)c-2c1`, the FP signal (polarization) is 64.

Consider `Cc1ccc(S(=O)(=O)/C(C#N)=C/N2CCN(c3cccc(Cl)c3)CC2)cc1C`, for which the FP signal (polarization) was 71.

For `Cc1nc2sc(C)c(C)n2c(=O)c1NC(=O)c1c(F)cccc1Cl`, the FP signal (polarization) is 66.

Take `Cc1ccc2nc(N(CCN(C)C)C(=O)c3ccc(S(=O)(=O)N4CCCCCC4)cc3)sc2c1`: the FP signal (polarization) was 90.

Consider `Cc1cc(C)c2nc(N(CCn3cccn3)C(=O)c3cc4ccccc4o3)sc2c1`, for which the FP signal (polarization) is 66.

The values above are taken from PubChem BioAssay AID1159607 (Small Molecule Screening Facility, UW Madison, 2016).
